The record followed here is PubChem BioAssay.

Each structure is given as a SMILES string. The source made the active and inactive calls. No rule for the calls is given here.

As usually defined, the inhibition is the change of the read-out against control, counted positive when it falls.

Chain of Pantothenate synthetase (Mycobacterium tuberculosis (strain ATCC 25618 / H37Rv)) (P9WIL5 whole entry, looked up): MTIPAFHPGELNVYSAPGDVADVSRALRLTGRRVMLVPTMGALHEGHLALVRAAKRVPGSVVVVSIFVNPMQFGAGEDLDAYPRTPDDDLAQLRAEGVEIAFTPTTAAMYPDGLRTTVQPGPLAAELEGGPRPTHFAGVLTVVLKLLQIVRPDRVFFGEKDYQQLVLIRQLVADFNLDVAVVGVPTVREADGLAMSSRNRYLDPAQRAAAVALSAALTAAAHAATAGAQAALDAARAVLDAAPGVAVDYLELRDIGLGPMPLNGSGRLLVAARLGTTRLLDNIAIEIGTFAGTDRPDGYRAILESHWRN

The assay concerns the target Pantothenate synthetase (Mycobacterium tuberculosis (strain ATCC 25618 / H37Rv)) (UniProt P9WIL5). Put plainly: Recombinant Mtb pantothenate synthetase (PanC) inhibitors, coupled enzyme, confirmatory (AID 375).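 Also: 0% = full reaction with vehicle and 100% = no enzyme background.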 Particulars: coupled enzyme assay; at 10 µM, hits give high values.
On to `COc1ccc(-c2cc(C(=O)NCc3ccc(Cl)cc3)no2)cc1OC`, for which the inhibition was 0% (inactive).

As for `Cc1cc(C)cc(OCC(=O)NC2=NCCS2)c1`, the inhibition is 0% (inactive).

Consider `CC(=O)NCCC(=O)Nc1ccc(C)c(F)c1`, for which the inhibition is 6% (inactive).

In the case of `O=C1c2ccccc2C(=O)N1Cc1nc2ccccc2c(=O)n1CCN1CCOCC1`, the inhibition was 1% (inactive).

Consider `Cc1nc2ccccn2c1C(=O)NCCCN1CCOCC1`, for which the inhibition was 10% (inactive).

Consider `CCCn1c2ccccc2c2nnc(SCC(=O)Nc3ncccn3)nc21`, for which the inhibition was 8% (inactive).

With `Cn1c(=O)c2c(nc(N3CCN(c4ccccc4)CC3)n2CCCc2ccccc2)n(C)c1=O`, the inhibition was 0% (inactive).

Consider `Cc1noc(C)c1S(=O)(=O)N1CCC(C(=O)Nc2ccccn2)CC1`, for which the inhibition is 4% (inactive).

`CC(=O)N1C(=O)N(C)C2C1N(C(C)=O)C(=O)N2C` (stereo not given): the inhibition is 1% (inactive).

With `Cc1ccc(S(=O)(=O)NCCCCC(NC(=O)OC(C)(C)C)C(=O)O)cc1` (stereo not given) (tested in a mixture with another compound), the inhibition is 0% (inactive).

Consider `CCc1ncc(C(O)c2cccc(OC)c2OC)n1C` (stereo not given), for which the inhibition was 0% (inactive).

In the case of `CCOc1ccccc1OCCCCN1CCCC1`, the inhibition is 9% (inactive).

For `CCOC(=O)N1CCN(C(=O)c2csc3c2CCCCC3)CC1`, the inhibition is 0% (inactive).

With `CCOC(=O)CSc1nnc(CCc2nc3ccccc3[nH]2)n1C`, the inhibition is 10% (inactive).

On to `Cc1nnc(NCc2n[nH]c(=O)c3ccccc23)c2ccccc12`, for which the inhibition is 13% (inactive).

`Cc1ccc(S(=O)(=O)N2CCOCC(=O)NCCOCCNC(=O)COCC2)cc1`: the inhibition is 0% (inactive).

Take `COc1ccc(CCNC(=O)CSCc2n[nH]c(=O)[nH]2)cc1OC`: the inhibition was 0% (inactive).

In the case of `CN(C1CCCCC1)S(=O)(=O)c1ccc(S(=O)(=O)N2CCCC2)cc1`, the inhibition is 0% (inactive).

As for `COc1ccccc1CNC(=O)C(C)NS(=O)(=O)c1ccccc1` (stereo not given), the inhibition was 3% (inactive).

Consider `CCCCn1c(SCC(=O)N2CC(=O)Nc3ccccc32)nnc1-c1ccoc1C`, for which the inhibition was 3% (inactive).

Consider `COc1cc(NC(=O)NC(C)(C(F)(F)F)C(F)(F)F)cc(OC)c1OC`, for which the inhibition is 0% (inactive).

Regarding `COC(=O)C1=C(C)N(Cc2ccco2)C(=O)C1`, the inhibition is 0% (inactive).

Turning to `O=C(CN1C(=O)c2ccccc2S1(=O)=O)NCc1ccccc1Cl`, the inhibition was 0% (inactive).

`CC1(C)CC(=O)N(CC(=O)NCc2ccccc2)c2ccccc2S1(=O)=O`: the inhibition was 0% (inactive).

Consider `O=C(Nc1ccc(CN2CCCCC2)cc1)c1ccc2c(c1)OCO2`, for which the inhibition was 3% (inactive).

In the case of `Cn1cnc2cc(NC(=O)c3ccc(Cl)cc3)ccc21`, the inhibition is 0% (inactive).

`COc1ccccc1NC(=O)CSc1nnnn1-c1ccc2c(c1)OCO2`: the inhibition was 0% (inactive).

For `CSc1oc(-c2ccccc2)nc1S(=O)(=O)c1ccc(F)cc1`, the inhibition was 0% (inactive).

As to `CCC(=O)Nc1cc2nn(-c3ccccc3)nc2cc1Cl`, the inhibition is 0% (inactive).

As for `CCN(CC)C(=O)c1sc2nc(-c3cccs3)cc(-c3cccs3)c2c1N`, the inhibition is 0% (inactive).

Consider `Cc1ccc(NC(=O)Cn2cccc2)cc1Cl`, for which the inhibition was 0% (inactive).

For the compound `COc1ccccc1N1CCN(C(=O)N2CCOCC2)CC1`, the inhibition was 0% (inactive).

Turning to `CCn1c(=O)cc(SCC(=O)Nc2ccc3c(c2)OCO3)c2ccccc21`, the inhibition was 0% (inactive).

As for `CCOC(=O)Cc1ccc(NS(=O)(=O)c2ccc(SC)cc2)cc1`, the inhibition was 0% (inactive).

As to `Cc1cccc(N2C(=O)CC(Sc3nc(C)c4c(n3)CCCC4)C2=O)c1` (stereo not given), the inhibition is 0% (inactive).

In the case of `C=CCn1c(SCC(=O)NCCCC)nc2scc(-c3ccco3)c2c1=O`, the inhibition is 0% (inactive).

In the case of `O=C(Nc1ccc2c(c1)OCCO2)C1CCCN(S(=O)(=O)c2cnc[nH]2)C1` (stereo not given), the inhibition is 0% (inactive).

For the compound `Cc1cccc(NC(=O)CC2CCC2)c1`, the inhibition was 0% (inactive).

As for `CCOC(=O)Cc1csc(NC(=O)CSc2nnc(-c3ccncc3)n2Cc2ccco2)n1`, the inhibition is 0% (inactive).

As for `CCc1nccn1S(=O)(=O)c1ccc2ccc(C)cc2c1`, the inhibition was 3% (inactive).
